Screens deposited in PubChem BioAssay by The Scripps Research Institute Molecular Screening Center.
TEAD-YAP inh = TEAD-YAP interaction inhibition; inhibition, % at 9.12 µM; AID 1259422; actives 1.4% (n = 640,000); HEK-TIYL cells, TEAD-Gal4/YAP UAS-luciferase luminescence; in the data active = inhibition above about 32%;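 note: 0% = median of test compound wells and 100% = reference inhibitor wells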
GPR151 activ = human GPR151 activation | PathHunter beta-arrestin GPR151 cells, luminescence | activation, % at 11.2 µM | actives 1% (n = 650,000); in the data active = activation above about 4.9%;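 note: 0% = median of compound wells and 100% = cells with positive control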
Target sequence (Q8TDV0 whole entry, looked up): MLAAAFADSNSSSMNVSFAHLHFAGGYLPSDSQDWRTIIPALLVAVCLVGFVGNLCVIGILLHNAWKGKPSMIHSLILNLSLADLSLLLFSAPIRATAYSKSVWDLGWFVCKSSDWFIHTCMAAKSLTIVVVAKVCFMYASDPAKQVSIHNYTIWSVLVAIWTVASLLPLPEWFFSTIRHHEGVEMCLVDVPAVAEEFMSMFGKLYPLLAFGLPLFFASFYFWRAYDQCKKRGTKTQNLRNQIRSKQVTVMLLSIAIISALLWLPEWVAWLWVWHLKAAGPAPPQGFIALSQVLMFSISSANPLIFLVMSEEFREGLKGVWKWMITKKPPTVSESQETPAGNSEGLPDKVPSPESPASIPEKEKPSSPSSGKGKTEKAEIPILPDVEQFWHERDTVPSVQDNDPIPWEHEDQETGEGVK
FBW7 act = activators of human E3 ligase FBW7; actives 0.13% (n = 650,000); normalized activity (activation), % at 26.1 µM; AlphaScreen FBW7–phospho-cyclin E peptide binding, activator screen; in the data active = normalized activity above about 1.9%;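 note: purified mutant Fbw7 with reduced substrate affinity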
MITF primary = inhibitors of human MITF. inhibition, % at 2.6 µM. actives 0.91% (n = 650,000). AlphaScreen MITF homodimerization, bead proximity signal; in the data active = inhibition above about 50%;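 note: 0% = vehicle wells with protein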
* = called active by the depositor. Sampled rows, rich in hits. Any-hit rate of the full collection: about 3.4%.

SMILES	TEAD-YAP inh	GPR151 activ	FBW7 act	MITF primary
COc1ccccc1-n1c(SCC(=O)NCc2cccs2)nnc1-c1cccnc1	4	-1	3.3*	-1
Nc1nc(NCCOc2ccccc2)cc(-c2ccccc2)n1	41*	1	0	19
CSC1SC[C@H]2C(=O)N(C)[C@@H](C(C)C)C(=O)OC[C@@H](NC(=O)c3cnc4ccccc4n3)C(=O)N[C@@H](C)C(=O)N(C)[C@H]1C(=O)N(C)[C@@H](C(C)C)C(=O)OC[C@@H](NC(=O)c1cnc3ccccc3n1)C(=O)N[C@@H](C)C(=O)N2C (stereo partly drawn)	96*	1	0	-6
OCCN1CCN(C(c2cccs2)c2ccc3cccnc3c2O)CC1 (stereo not drawn)	87*	1	0	26
O=C(Nc1cccc(F)c1)c1cccn(OCc2ccccc2F)c1=O	-31	-1	0	8
O=[N+]([O-])c1ccc(Nc2nccs2)c([N+](=O)[O-])c1	59*	-1	0	5
O=C(CSc1nc2ccccc2c(=O)n1NC(=O)Cc1ccccc1)NCC1CCCO1 (stereo not drawn)	-1	0	0	3
CCCc1ccc(C(=O)N2CCC(c3c(S(C)(=O)=O)cnc4ncnn34)CC2)o1	9	1	0	3
O=C(c1cc2ccccc2o1)c1coc2ccc(O)cc12	65*	-8	0	-7
CCC1CCc2c(sc(NC(=O)C3C4C=CC(C4)C3C(=O)O)c2C(=O)OC)C1 (stereo not drawn)	56*	-1	0	11
C=CCN=C1NN=C(c2cc(C)n(CC=C)c2C)CS1	89*	-3	0	-2
CN1/C(=C\C(=O)CSCc2ccco2)C(C)(C)c2ccccc21	0	0	0	6
O=C1NC(c2cc3c(cc2Cl)OCO3)Nc2ccccc21 (stereo not drawn)	51*	0	1	7
COc1ccccc1C(=O)OC1=C(C(=O)c2ccccc2)N(C)S(=O)(=O)c2ccccc21	2	0	0	10
COc1ccc(Br)cc1C(=O)O	3	0	0	4
C=CCOc1ccc(/C=C2\SC(=N)N(c3nccs3)C2=O)cc1OCC	36*	-1	0	-1
c1cc(-c2noc(-c3ccncc3)n2)ccn1	-30	-2	0	-7
COc1ccc(N2CCN(C(=O)Cn3ncn4cccc4c3=O)CC2)cc1	11	-1	1	21
COC1=C(O)C(=O)c2c(cc3oc(C(C)=O)c(O)c3c2O)C1=O	2	-1	0	76*
COc1cccc(CN2CCN(C3CCCC3)C(CCO)C2)c1OC (stereo not drawn)	11	1	0	5
COc1cc(OC)c(OC)cc1CN1CCN(c2ccc(F)cc2)CC1	0	1	0	44
COc1cc(OC)cc(C(=O)Nc2nc3c(C)c(Cl)ccc3s2)c1	-10	0	0	-3
O=C(NCc1ccccc1)c1csc(-c2ccc(N3CCOCC3)nc2)n1	-8	-2	0	22
CCOC(=O)CCCSc1nc(N)c2c3c(sc2n1)CCCC3	88*	0	0	7
COc1ccc(/C=C/c2cc(C(=O)O)c3ccccc3n2)cc1	60*	-1	0	1
SMILES	TEAD-YAP inh	GPR151 activ	FBW7 act	MITF primary
NC1=NC2(CCCCCC2)n2c(nc3ccccc32)N1	78*	-1	0	4
Cc1csc(NC(=O)c2cc([N+](=O)[O-])ccc2Sc2nnnn2C)n1	39*	2	0	2
CCCN1C=C(C(=O)OC)C(c2cccc(Oc3ccccc3)c2)C(C(=O)OC)=C1	-4	-1	2.1*	-20
CCOC(=O)c1[nH]c2c(c1C)C(=O)CC(c1cc(OC)ccc1OC)C2 (stereo not drawn)	44*	1	0	7
COc1ccc2nc(NC(=O)c3nn(C)cc3C)sc2c1	-19	-9	3.6*	-3
Nc1ccccc1N=Cc1sc2ccccc2c1O	-32	-5	0	23
CC(C)(C)c1cc(CC(=O)O)c2c(c1)C(C)(C)CC2	48*	-2	1	7
CCC(Nc1ccc(Br)cc1)C(=O)N/N=C/c1ccc(O)cc1O (stereo not drawn)	76*	0	0	18
C=CCOC(=O)c1[nH]c2c(c1C)C(=O)CC(c1cc(OC)c(OC)c(OC)c1)C2 (stereo not drawn)	43*	0	0	-4
CC(NC(=O)Nc1ccc(Cl)c(Cl)c1)C1CCCO1 (stereo not drawn)	-49	-2	1.9*	17
COc1cc(OC)cc(-c2cc3nc4c(c(NCCCn5ccnc5)n3n2)CCCC4)c1	3	0	2.4*	6
Cc1nc(-c2coc3cc(O)cc(O)c3c2=O)cs1	-34	-5	0	-13
O=C1NC(=O)N(c2ccc(F)cc2)C(=O)/C1=C\c1ccc(SCc2ccco2)o1	12	1	-1	87*
O=C(O)c1ccc(N/N=C/c2c[nH]c3ccccc23)cc1	85*	-6	0	-2
CCN1CCN(CCCOc2ccc(OC)cc2)CC1	-3	1	0	29
CN(CCc1ccccc1)C(=O)c1nc2sccn2c1CNC1CCCC1	9	-1	0	4
COc1ccc(S(=O)(=O)N2CCN(C3CCCCCCC3)CC2)cc1	1	0	0	32
COC(=O)[C@@H]1CCCN1C1CCC(=O)N(Cc2ccc(F)cc2F)CC1 (stereo partly drawn)	-16	1	0	9
Cc1nc(/N=C(\N)Nc2ccccc2)[nH]c(=O)c1C	7	0	2.2*	12
CC(=O)Nc1ccc(S(=O)(=O)Nc2cccc(C(F)(F)F)c2)cc1	-4	2	0	-11
O=C1CC(C(=O)Nc2nc3ccc(Cl)cc3s2)c2ccccc21 (stereo not drawn)	-2	2	0	-1
Cc1cc(NC(=O)Cc2ccccc2)ccc1-c1cc2ccccc2oc1=O	54*	0	0	-5
Cc1ccc(N(CC(=O)NCc2ccccc2C)S(C)(=O)=O)cc1C	1	2	0	8
COc1ccc(S(=O)(=O)Nc2ccccc2C)c2cccnc12	-8	-1	0	-3
N#CC1=C(N)Oc2n[nH]c(-c3cccc([N+](=O)[O-])c3)c2C1c1c(F)cccc1Cl (stereo not drawn)	2	1	0	-9
CCOC(=O)c1[nH]c2c([N+](=O)[O-])cc(OC)cc2c1-c1ccccc1	3	0	0	13
O=C(Cn1c(=O)oc2ccccc21)NCCN1Cc2ccccc2OC(c2ccccc2)C1 (stereo not drawn)	5	1	0	3
CC(C)(C)c1ccc(-c2nc(-c3ccccc3)no2)cc1	77*	1	0	0
O=C1C(=C2SCCS2)CC/C1=C\c1ccco1	18	3	-1	91*
